In article PMC7862700, “An all-to-all approach to the identification of sequence-specific readers for epigenetic DNA modifications on cytosine” one finds binding signal data, which are given here for seven sequences.

Test in all cases: DAPPL (digital affinity profiling via proximity ligation, sequencing); 10 mM Tris-HCl pH 7.5, 50 mM NaCl, 1 mM DTT, 4% glycerol, room temperature, 30 min; GST-TFs on glutathione beads, 16-mer random dsDNA library, 0.1% formaldehyde crosslink after washing; high values mean tight binding
Conditions in all cases: protein: recombinant; tags: N-terminal GST; dsDNA, one strand shown

One experiment addresses T1, ERF (Homo sapiens, UniProt P50548 1-548).
T1 sequence: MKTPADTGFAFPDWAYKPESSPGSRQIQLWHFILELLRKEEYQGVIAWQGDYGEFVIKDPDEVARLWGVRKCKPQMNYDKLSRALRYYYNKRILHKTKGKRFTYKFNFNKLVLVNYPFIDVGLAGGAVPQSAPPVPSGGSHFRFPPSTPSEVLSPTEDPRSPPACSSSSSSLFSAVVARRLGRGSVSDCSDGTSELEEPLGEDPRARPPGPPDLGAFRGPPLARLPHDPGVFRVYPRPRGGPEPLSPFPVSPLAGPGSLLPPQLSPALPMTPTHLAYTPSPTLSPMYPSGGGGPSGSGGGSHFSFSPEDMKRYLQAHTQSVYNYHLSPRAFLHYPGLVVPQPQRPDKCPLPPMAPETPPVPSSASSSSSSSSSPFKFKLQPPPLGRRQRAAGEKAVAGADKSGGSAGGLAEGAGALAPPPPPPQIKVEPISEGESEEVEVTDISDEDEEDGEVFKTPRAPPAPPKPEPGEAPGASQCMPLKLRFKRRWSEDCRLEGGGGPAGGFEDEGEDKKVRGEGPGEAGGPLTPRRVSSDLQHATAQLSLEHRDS
A digest of the protocol:
(§1)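 Yeast served to express human transcription factors as GST fusions, which were then captured on glutathione beads and labelled with DNA barcodes. Pooled with a tag-only sample, they were incubated with 200 nmole of a 16-mer random double-stranded DNA library for 30 min at room temperature in Tris/NaCl/DTT/glycerol buffer, washed, crosslinked with 0.1% formaldehyde, ligated by proximity, amplified by PCR and sequenced. Dividing each hexamer's read frequency for a factor by its frequency for the tag-only sample gives the binding signal.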

The target of the next experiment is T2, ETV3L (Homo sapiens, UniProt Q6ZN32 1-361).
T2 sequence: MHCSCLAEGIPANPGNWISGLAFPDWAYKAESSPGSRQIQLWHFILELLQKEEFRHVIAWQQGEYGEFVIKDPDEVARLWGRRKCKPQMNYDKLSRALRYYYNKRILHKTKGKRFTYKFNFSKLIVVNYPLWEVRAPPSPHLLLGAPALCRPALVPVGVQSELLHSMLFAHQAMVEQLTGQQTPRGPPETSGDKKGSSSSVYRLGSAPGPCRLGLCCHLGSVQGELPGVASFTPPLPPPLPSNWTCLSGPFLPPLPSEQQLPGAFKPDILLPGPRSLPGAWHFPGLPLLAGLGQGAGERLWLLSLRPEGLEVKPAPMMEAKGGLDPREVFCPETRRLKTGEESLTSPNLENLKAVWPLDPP
A digest of the protocol:
as §1

In a further experiment the target is T3, ETS2 (Homo sapiens, UniProt P15036 1-469).
T3 sequence: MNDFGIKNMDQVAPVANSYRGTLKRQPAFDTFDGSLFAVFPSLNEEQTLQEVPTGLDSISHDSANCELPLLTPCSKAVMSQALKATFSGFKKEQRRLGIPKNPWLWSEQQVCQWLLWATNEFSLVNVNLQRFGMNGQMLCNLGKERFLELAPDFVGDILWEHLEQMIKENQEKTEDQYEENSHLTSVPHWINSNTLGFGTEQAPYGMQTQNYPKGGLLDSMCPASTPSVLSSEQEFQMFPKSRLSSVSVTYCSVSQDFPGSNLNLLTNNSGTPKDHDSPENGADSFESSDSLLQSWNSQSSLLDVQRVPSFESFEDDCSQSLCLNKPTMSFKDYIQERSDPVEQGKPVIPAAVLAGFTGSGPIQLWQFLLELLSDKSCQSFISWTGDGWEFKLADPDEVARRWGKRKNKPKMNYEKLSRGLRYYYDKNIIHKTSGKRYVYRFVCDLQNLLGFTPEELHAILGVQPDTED
An outline of the steps: as §1

In the next experiment the target is T4, SPDEF (Homo sapiens, UniProt O95238 1-335).
T4 sequence: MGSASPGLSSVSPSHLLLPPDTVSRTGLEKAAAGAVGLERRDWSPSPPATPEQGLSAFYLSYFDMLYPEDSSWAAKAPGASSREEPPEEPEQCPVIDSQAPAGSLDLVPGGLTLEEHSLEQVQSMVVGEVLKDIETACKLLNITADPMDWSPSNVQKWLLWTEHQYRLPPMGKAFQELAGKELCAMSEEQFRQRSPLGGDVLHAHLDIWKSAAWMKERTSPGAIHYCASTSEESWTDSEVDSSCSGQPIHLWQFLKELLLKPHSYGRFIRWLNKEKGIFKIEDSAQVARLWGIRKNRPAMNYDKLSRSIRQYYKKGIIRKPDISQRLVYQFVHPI
A digest of the protocol:
as §1

The target in another experiment is T5, ETV7 (Homo sapiens, UniProt Q9Y603 1-341).
T5 sequence: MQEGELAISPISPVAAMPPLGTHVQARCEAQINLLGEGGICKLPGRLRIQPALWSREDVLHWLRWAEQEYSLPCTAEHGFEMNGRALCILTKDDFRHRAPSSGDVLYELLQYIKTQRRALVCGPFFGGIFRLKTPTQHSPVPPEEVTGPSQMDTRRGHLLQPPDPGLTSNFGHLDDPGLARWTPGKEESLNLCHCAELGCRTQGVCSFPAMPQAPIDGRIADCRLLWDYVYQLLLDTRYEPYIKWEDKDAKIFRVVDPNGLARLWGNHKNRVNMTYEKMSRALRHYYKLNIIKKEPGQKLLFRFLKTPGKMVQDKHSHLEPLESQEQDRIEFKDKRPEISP
A digest of the protocol:
as §1

The target in a further experiment is T6, ELF5 (Homo sapiens, UniProt Q9UKW6-2 1-255).
T6 sequence: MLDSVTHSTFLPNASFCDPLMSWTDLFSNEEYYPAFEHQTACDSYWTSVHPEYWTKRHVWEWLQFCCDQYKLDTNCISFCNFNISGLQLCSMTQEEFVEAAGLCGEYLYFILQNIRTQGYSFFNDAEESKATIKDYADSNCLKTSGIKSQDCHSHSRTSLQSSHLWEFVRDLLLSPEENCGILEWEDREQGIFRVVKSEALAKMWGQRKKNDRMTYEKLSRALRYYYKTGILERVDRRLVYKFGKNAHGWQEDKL
An outline of the steps: as §1

The target of the next experiment is T7, ETV3 (Homo sapiens, UniProt P41162-2 1-143).
T7 sequence: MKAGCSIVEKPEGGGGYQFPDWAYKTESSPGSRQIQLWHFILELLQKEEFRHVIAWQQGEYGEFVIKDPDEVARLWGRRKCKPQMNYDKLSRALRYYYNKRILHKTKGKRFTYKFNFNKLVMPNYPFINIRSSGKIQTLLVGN
A digest of the protocol:
as §1

The next experiment deals with ETV6 (Homo sapiens, UniProt P41212 1-452). An outline of the steps:
as §1

ETV6, sequence (P41212 whole entry): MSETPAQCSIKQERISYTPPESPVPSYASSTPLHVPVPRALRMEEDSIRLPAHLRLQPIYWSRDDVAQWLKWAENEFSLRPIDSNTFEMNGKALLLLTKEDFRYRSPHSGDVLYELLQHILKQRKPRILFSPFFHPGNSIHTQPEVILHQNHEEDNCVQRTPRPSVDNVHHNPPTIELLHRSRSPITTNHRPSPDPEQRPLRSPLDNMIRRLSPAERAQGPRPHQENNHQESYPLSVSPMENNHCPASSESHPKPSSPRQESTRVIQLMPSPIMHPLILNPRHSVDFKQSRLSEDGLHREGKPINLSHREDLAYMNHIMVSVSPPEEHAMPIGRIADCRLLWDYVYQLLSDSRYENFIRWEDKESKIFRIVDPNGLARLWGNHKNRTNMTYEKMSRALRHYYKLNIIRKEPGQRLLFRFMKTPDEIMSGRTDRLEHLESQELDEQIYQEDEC

As to AAGAAG, the binding signal is 1.01 fold enrichment (6-mer frequency, TF over GST control) with ERF; 1.04 fold enrichment (6-mer frequency, TF over GST control) with ETV3L; 1.04 fold enrichment (6-mer frequency, TF over GST control) with ETS2; 1.01 fold enrichment (6-mer frequency, TF over GST control) in the experiment with SPDEF; 1.16 fold enrichment (6-mer frequency, TF over GST control) with ETV7; 1.12 fold enrichment (6-mer frequency, TF over GST control) in the experiment with ELF5. For the same sequence, the binding signal with ETV3 is 1.05 fold enrichment (6-mer frequency, TF over GST control); with ETV6 it was 1.16 fold enrichment (6-mer frequency, TF over GST control).

Consider TTCGAG, for which the binding signal is 1.23 fold enrichment (6-mer frequency, TF over GST control) with ERF; 1.36 fold enrichment (6-mer frequency, TF over GST control) with ETV3L; 1.26 fold enrichment (6-mer frequency, TF over GST control) in the experiment with ETS2; 1.19 fold enrichment (6-mer frequency, TF over GST control) with SPDEF; 1.18 fold enrichment (6-mer frequency, TF over GST control) with ETV7; 1.14 fold enrichment (6-mer frequency, TF over GST control) with ELF5. Also, the binding signal in the experiment with ETV3 is 1.09 fold enrichment (6-mer frequency, TF over GST control); with ETV6, 1.28 fold enrichment (6-mer frequency, TF over GST control).

As for CGCCGA, the binding signal was 1.34 fold enrichment (6-mer frequency, TF over GST control) in the experiment with ERF; 1.21 fold enrichment (6-mer frequency, TF over GST control) with ETV3L; 1.22 fold enrichment (6-mer frequency, TF over GST control) in the experiment with ETS2; 1.15 fold enrichment (6-mer frequency, TF over GST control) with SPDEF; 1.05 fold enrichment (6-mer frequency, TF over GST control) with ETV7; 1.1 fold enrichment (6-mer frequency, TF over GST control) with ELF5. The binding signal was 1.16 fold enrichment (6-mer frequency, TF over GST control) with ETV3 and 1.16 fold enrichment (6-mer frequency, TF over GST control) in the experiment with ETV6.

Take GTTTAT: the binding signal with ERF was 1.17 fold enrichment (6-mer frequency, TF over GST control); in the experiment with ETV3L it was 1.26 fold enrichment (6-mer frequency, TF over GST control); with ETS2, 1.1 fold enrichment (6-mer frequency, TF over GST control); with SPDEF it was 1.11 fold enrichment (6-mer frequency, TF over GST control); with ETV7 it was 1.19 fold enrichment (6-mer frequency, TF over GST control); in the experiment with ELF5, 1.14 fold enrichment (6-mer frequency, TF over GST control). In addition, the binding signal was 1.1 fold enrichment (6-mer frequency, TF over GST control) with ETV3 and 1.18 fold enrichment (6-mer frequency, TF over GST control) in the experiment with ETV6.

As for ATGGTC, the binding signal was 1.45 fold enrichment (6-mer frequency, TF over GST control) with ERF; 1.49 fold enrichment (6-mer frequency, TF over GST control) with ETV3L; 1.49 fold enrichment (6-mer frequency, TF over GST control) with ETS2; 1.35 fold enrichment (6-mer frequency, TF over GST control) with SPDEF; 1.29 fold enrichment (6-mer frequency, TF over GST control) with ETV7; 1.46 fold enrichment (6-mer frequency, TF over GST control) with ELF5. Moreover, the binding signal in the experiment with ETV3 is 1.55 fold enrichment (6-mer frequency, TF over GST control); with ETV6 it was 1.52 fold enrichment (6-mer frequency, TF over GST control).

In the case of ATACGG, the binding signal with ERF was 1.28 fold enrichment (6-mer frequency, TF over GST control); with ETV3L it was 1.15 fold enrichment (6-mer frequency, TF over GST control); in the experiment with ETS2, 1.22 fold enrichment (6-mer frequency, TF over GST control); with SPDEF, 1.31 fold enrichment (6-mer frequency, TF over GST control); with ETV7, 1 fold enrichment (6-mer frequency, TF over GST control); in the experiment with ELF5, 1.32 fold enrichment (6-mer frequency, TF over GST control). The binding signal was 1.31 fold enrichment (6-mer frequency, TF over GST control) in the experiment with ETV3 and 1.18 fold enrichment (6-mer frequency, TF over GST control) in the experiment with ETV6.

Consider CCGGCC, for which the binding signal was 1.06 fold enrichment (6-mer frequency, TF over GST control) with ERF; 1.19 fold enrichment (6-mer frequency, TF over GST control) with ETV3L; 1.05 fold enrichment (6-mer frequency, TF over GST control) with ETS2; 1.38 fold enrichment (6-mer frequency, TF over GST control) with SPDEF; 1.16 fold enrichment (6-mer frequency, TF over GST control) in the experiment with ETV7; 1.22 fold enrichment (6-mer frequency, TF over GST control) with ELF5. In addition, the binding signal is 1.24 fold enrichment (6-mer frequency, TF over GST control) with ETV3 and 1.11 fold enrichment (6-mer frequency, TF over GST control) with ETV6.
